ClpP mod: qHTS Assay for Activators of ClpP. 1.9% of 340,000 active. ATP-dependent Clp protease proteolytic subunit (Bacillus subtilis (strain 168)), P80244. AID 651965, 2013. Potency, µM (titrated, usually from 57.5 µM). purified B. subtilis ClpP, FRET peptide cleavage, 20 min; active = well fitted falling curve with a large enough effect; inconclusive = small, poorly fitted or top-dose-only effect; inactive = no such curve, though single readings can be large or run the other way; also: the source files actives as falling curves though it sought activators and does not explain the sign; nearly all actives have a fitted effect of over 65% in size
Target sequence (P80244 whole entry, looked up): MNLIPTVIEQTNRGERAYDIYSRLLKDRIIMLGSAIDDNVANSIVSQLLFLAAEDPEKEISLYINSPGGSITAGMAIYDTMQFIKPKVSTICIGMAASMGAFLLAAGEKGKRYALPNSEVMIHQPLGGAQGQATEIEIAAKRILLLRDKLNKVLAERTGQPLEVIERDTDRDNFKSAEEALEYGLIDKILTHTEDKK
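Buffer: 100 mM Tris/HCl pH8, 100 mM KCl, 0.05% low protease BSA, 2.5% glycerol, 0.01% Tween-20. ClpP 10 microg/mL final; 20 min RT; delta FRET normalized to ADEP and DMSO controls.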
A549 tox: Nrf2 qHTS screen for inhibitors: counterscreen for cytotoxicity; A549 ARE-Fluc cells, CellTiter-Fluor viability, 18-24 h; Potency, µM (doses to about 46 µM), usual class: inhibitors; 0.16% of 390,000 active; AID 504648, 2011
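A549 ARE_Fluc cells in 5% FBS OPTI-MEM were exposed to compounds in concentration-response for 18-24 h at 37 deg C. Viability was read by CellTiter-Fluor fluorescence (Ex 405/Em 525) after 30 min, before the luciferase read.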
Nrf2 block: Nrf2 qHTS screen for inhibitors | Potency, µM (titrated, usually from 46 µM), hits mostly inhibitors | 2.1% of 360,000 active | AID 504444, 2011 | A549 ARE-Fluc reporter, luciferase luminescence, 18-24 h; also: nearly all actives have a fitted effect of over 60% in size
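Cells were seeded and rested 2 h, then exposed to compounds for 18-24 h. CellTiter-Fluor was read first as a viability measure. BugLite was added 15 min before the final luminescent read of ARE-luciferase activity in A549 cells.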
Nrf2 activator: qHTS of Nrf2 Activators. 0.31% of 410,000 active. AREc32 ARE-luciferase reporter (MCF7-derived line), luminescence, 24 h. Potency, µM (series often up to 46.1 µM), most hits filed as activators; also: nearly all actives have a fitted effect of over 65% in size
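Steps: seed AREc32_Fluc cells (1000/well, 5% FBS OPTI-MEM); incubate overnight at 37 deg C; add 23 nL compound; incubate 24 hr; add Steady-Glo; hold 30 min RT; read luminescence.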
IL-2 act: qHTS of IL-2 Activators | IL-2 activation reporter assay, cell-based qHTS; stimulated with anti-CD3/CD4/CD28 beads; in transgenic mouse T cells | activation, % (series mostly up to about 46 µM) | 0.065% of 360,000 active | AID 652025, 2013; in the data active = activation above about 50%; inconclusive = mostly about 30% to 49%
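Unstimulated transgenic mouse T cells; 60-min compound exposure; bead-based TCR/CD4/CD28 stimulation; 18 h culture, 37 degrees C; dual fluorescence (EGFP, DsRed) plate cytometry.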
miR-21 reporter: qHTS Assay for Modulators of miRNAs and/orActivators of miR-21 | HeLa miR-21 FLuc reporter, luciferase, 48 h | Potency, µM (titrated, usually from 38.3 µM), actives largely listed as activators | 340,000 tested, under 10 active;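 also: miR-21 action dims this reporter so a rising signal means less miR-21 action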
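Using DMEM plus 10% FBS, HeLa miR-21-FLuc cells are incubated with test compounds (final up to about 40uM) for 48 hours; firefly luciferase signal is then imaged following reagent-mediated lysis.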
Large screens that a line does not name were inactive. Hits are enriched below; roughly 3.7% of the tested compounds scored in any of these assays. Unless noted, calls follow the shape of the dose curve; as a rule, active = well fitted curve in the direction sought with a large enough effect; inconclusive = small, poorly fitted or top-dose-only effect, or another doubt; inactive = no such curve, though single readings can be large; an effect the other way counts as inactive or inconclusive.

CCCCn1c(SCC(=O)Nc2cc(C(F)(F)F)cc(C(F)(F)F)c2)nnc1C(CC)N(C)C (centres undefined)	A549 tox inconclusive, Nrf2 block 13µM
COC(=O)c1ccc(NC(=O)c2cc3cc4ccc(OC)c(Cl)c4nc3s2)cc1	none (no result: Nrf2 block, IL-2 act)
O=[N+]([O-])c1ccc(N/N=C/c2sc(N3CCOCC3)nc2-c2ccccc2)c(S(=O)(=O)Nc2ccccc2Cl)c1	A549 tox 9.2µM, Nrf2 block 2.6µM
O=C(c1cc(COc2ccc3ncccc3c2)on1)N1CCC[C@H]1CO	Nrf2 block 9.2µM
CCOC(=O)c1cccnc1SCc1cc(=O)n2ccccc2n1	ClpP mod 32µM, Nrf2 activator inconclusive
Cc1ccc2c(c1)N(C(=O)Nc1cccc3c1CCCC3)CC(C)O2 (centres undefined)	none (no result: IL-2 act)
CN(C)C(=O)c1ccc(NC(=O)c2cc(-c3ccco3)nc3ccccc23)cc1	ClpP mod inconclusive, Nrf2 activator 11µM
CCc1ccccc1NC(=O)C(C)n1nc(-c2ccc(C)c(C)c2)ccc1=O (centres undefined)	none (no result: IL-2 act)
N#Cc1cnn2cc(-c3ncc(C(F)(F)F)cc3Cl)cnc12	ClpP mod 28.2µM
COc1ccccc1NC(=O)Cn1c(=O)c(CNc2ccc(C)cc2)cc2cc3c(cc21)OCCO3	none (no result: IL-2 act)
Cc1nc(-c2cccc(NC(=O)c3ccc(-n4cccn4)cc3)c2)cs1	Nrf2 block 14.6µM (no result: miR-21 reporter)
COc1cc(C)c2ccccc2n1	none (no result: A549 tox, Nrf2 block, Nrf2 activator, IL-2 act, miR-21 reporter)
Cc1nc2nc(NCc3cccc(Cl)c3)[nH]n2c(=O)c1Cc1ccccc1	none (no result: IL-2 act)
COc1ccc(CCNC(=O)c2ccc(Cn3c(=O)c4ccccc4n(Cc4cccc(F)c4)c3=O)cc2)cc1OC	ClpP mod 35.5µM, Nrf2 block inconclusive (no result: IL-2 act)
Cc1ccc(-n2c(=O)c3c(c4cc(C)ccc4n3C)n(CC(=O)NCc3ccccc3)c2=O)cc1	ClpP mod inconclusive, Nrf2 block inconclusive (no result: IL-2 act)
CCc1nc(SCc2ccc(Cl)cc2)n[nH]1	Nrf2 block inconclusive
Cc1ccc(Oc2cc([N+](=O)[O-])cc3c2C(=O)Nc2ccccc2O3)cc1	Nrf2 block 15µM, IL-2 act 72
CCCCc1ccc(S(=O)(=O)N/N=C(/C)c2ccncc2)cc1	ClpP mod 32µM
Cn1c(N)c(C(=O)COC(=O)C2(c3ccc(Cl)cc3)CCCC2)c(=O)n(C)c1=O	A549 tox inconclusive, Nrf2 block 18µM
C=CCOc1ccc(NC(=O)C(=O)NCCCn2ccnc2)cc1	none
Cc1ccccc1OCc1nnc(SCc2cc(=O)c3ccc(C)c(C)c3[nH]2)n1C	none (no result: Nrf2 block, IL-2 act)
COC(=O)c1ccc(NC(=O)C(=O)NCCc2sc(-c3cccc(F)c3)nc2C)cc1	none (no result: Nrf2 block, IL-2 act)
CN(Cc1ccccc1)c1ccc(C(CC(N)=O)NC(=O)c2ccccc2)cc1[N+](=O)[O-] (centres undefined)	A549 tox inconclusive, Nrf2 block 10µM
O=C(Nc1ccc(OC(F)(F)F)cc1)c1[nH]ncc1[N+](=O)[O-]	A549 tox inconclusive, Nrf2 block 7.3µM, Nrf2 activator inconclusive
CC(=O)Nc1ccc(OCc2cccc(C3Nc4ccccc4C(=O)N3Cc3ccco3)c2)cc1 (centres undefined)	none (no result: ClpP mod, Nrf2 activator, IL-2 act, miR-21 reporter)
C[C@H](NC(=O)OC(C)(C)C)[C@@H](O)c1ccco1	none (no result: A549 tox, Nrf2 block, Nrf2 activator, IL-2 act, miR-21 reporter)
Cc1ccc(NC(=O)c2ccccc2F)nc1	ClpP mod 16µM, Nrf2 block inconclusive
O=C(O)c1cc(-c2ccco2)nc2ccccc12	none
O=C(Cn1ncc2c([nH]c3ccccc32)c1=O)Nc1cccc(C(F)(F)F)c1	Nrf2 block inconclusive (no result: IL-2 act)
c1c[nH]c(CNc2ncnc3ccc(-c4ccc5c(c4)OCO5)cc23)n1	none (no result: ClpP mod, Nrf2 activator, IL-2 act, miR-21 reporter)
CCOC(=O)c1c(C)[nH]c(C)c1S(=O)(=O)N(C)CC(=O)NCc1ccc(Cl)cc1	none (no result: Nrf2 block, IL-2 act)
COc1ccc(NS(=O)(=O)c2ccc3oc(=O)c4[nH]c(=O)c(=O)n(C)c4c3c2)cc1	ClpP mod 20µM, A549 tox inconclusive
Cc1ccc(Cn2cnc3c(oc4ccccc43)c2=O)cc1	none (no result: IL-2 act)
CCOc1cc(CNC2CCCC2)ccc1OCc1ccccc1Cl	none
CCC(=O)N1CCc2cc(Br)cc(S(=O)(=O)CCC(=O)Nc3ccc(Cl)cc3)c21	none (no result: IL-2 act)
